Source: PubChem BioAssay AID1259421 (Broad Institute, 2018)
Values joined by “and” are separate entries in the source; they are usually repeats but may differ in a detail not shown here. Equal values may be shown once. Hit rate of the full screen: of about 6,400 compounds, about 610 (9.5%) were called active. No stated cut-off is given here; in the data, active means activity change below about -70%; inconclusive means no clear call, values can overlap the other calls; inactive means above that. The sample as a whole holds a higher share of actives than the screen did. The source holds several records for some structures; these can differ, active in one and inactive in another. *1 amine or outer side, *2 acyl side, *3 side chain or, on linkers, in order; H or OH if unused. Where a SMILES comes first, the peptide text is derived from it. [ ]: non-standard residue; d: D form. LeuΨ(S-CHOHCH2)Ala = CC(C)C[C@H](N[*:1])[C@@H](O)C[C@@H](C)C(=O)[*:2]

Experiment: Toxoplasma gondii ME49Luc growth in HeLa cells, luciferase, no IFN-y, primary screen (AID 1259421)
Conditions: T. gondii ME49Luc in HeLa, 72 h, stronger effect = lower value, concentration not given here

Compound | activity change, negative = inhibition
Cc1oncc1C(=O)Nc1ccc(C(F)(F)F)cc1 | 165% (inactive) and 187% (inactive)
O=c1[nH]cnc2c1cnn2[C@@H]1O[C@H](CO)[C@H](O)C1O (stereo partly specified) | 19.3% (inactive)
Nc1ncnc2c1c(-c1cccc(OCc3ccccc3)c1)cn2C1CC(CN2CCC2)C1 (stereo unspecified) | -81.2% (active)
OCc1cc2c(cn1)[nH]c1ccccc12 | 12.8% (inactive)
O=C1C(=O)C(C2CCC(c3ccc(Cl)cc3)CC2)C(=O)c2ccccc21 (stereo unspecified) | -68.3% (inactive) and -68.8% (inactive)
C[C@@H]1C(SC2CN(C3=NCCS3)C2)=C(C(=O)OCOC(=O)C(C)(C)C)N2C(=O)[C@H]([C@@H](C)O)[C@H]12 | 3.05% (inactive)
N#C/C(=C/c1ccc(O)c(O)c1)C(=O)NCCCCc1ccccc1 | 28.9% (inactive)
Clc1ccc(COC(Cn2ccnc2)c2ccc(Cl)cc2Cl)c(Cl)c1 (stereo unspecified) | -91.6% (active)
Nc1nc(Cl)nc2c1ncn2[C@@H]1O[C@H](CO)[C@@H](O)[C@@H]1F | -81.3% (active)
CC(C)(C)c1ccc(C(O)CCCN2CCC(C(O)(c3ccccc3)c3ccccc3)CC2)cc1 (stereo unspecified) | -86.1% (active) and 8% (inactive)
O=C(/C=C/c1ccc2ccccc2n1)c1ccncc1 | 3.25% (inactive)
CC(=O)[C@H]1CCC2C3CCC4=CC(=O)CC[C@]4(C)C3[C@H](OC(=O)CCC(=O)O)C[C@@]21C (stereo partly specified) | -2.62% (inactive)
CCCCNC(=O)c1ccc(Cl)cc1O | -69.9% (inactive)
CC(=O)NC(Cc1c[nH]c2ccccc12)C(=O)OCc1cc(C(F)(F)F)cc(C(F)(F)F)c1 (stereo unspecified) | -1.95% (inactive)
CC(=O)c1ccc2c(c1)[C@@H]1C=CC[C@@H]1[C@H](c1cc3c(cc1Br)OCO3)N2 | -79.7% (active)
COc1c(-c2coc3cc4c(cc3c2=O)CC(O)C(C)(C)O4)ccc2c1C=CC(C)(C)O2 (stereo unspecified) | -80% (active)
NC(CSSCC(N)C(=O)O)C(=O)O (stereo unspecified) | 13.9% (inactive)
NC(=S)N/N=C/c1ncccc1N | -83.2% (active)
CCOCCn1c(N2CCCN(C)CC2)nc2ccccc21 | 16.4% (inactive)
COc1ccc(C(=O)NCc2cccnc2)cc1C(=O)NCc1cccnc1 | 7.12% (inactive)
CC(C)N=C(N)/N=C(\N)Nc1ccc(Cl)cc1 | 13.8% (inactive) and 11.1% (inactive)
CCCCCCCCNC(=O)C(Cc1ccc(OCc2ccncc2)cc1)NC(=O)C1CCC(CN)CC1 (stereo unspecified) | 20.5% (inactive)
COc1ccc2cccc(N3CCN(CCNC(=O)c4ccc(F)cc4)CC3)c2c1 | 40.8% (inactive) and 23.4% (inactive)
CS(=O)(=O)c1ccc(C(O)[C@H](CF)NC(=O)C(Cl)Cl)cc1 (stereo partly specified) | -54.7% (inactive) and -27.8% (inactive)
CC1(C)CC(=O)c2c(C(F)(F)F)nn(-c3ccc(C(N)=O)c(NC4CCC(OC(=O)CN)CC4)c3)c2C1 (stereo unspecified) | -75.4% (active)
O=C(O)c1cc(-c2ccccc2)nc2ccccc12 | 42.2% (inactive) and 11.3% (inactive)

Compound | activity change, negative = inhibition
C=CC(C)(O)CCC=C(C)C (stereo unspecified) | 11.3% (inactive)
CC(=O)CC(=O)O | -0.799% (inactive)
OC[C@H]1O[C@@H](n2cnc3c(NCc4ccco4)ncnc32)[C@H](O)[C@@H]1O | -71.9% (active)
CC(C)(C)NC(=O)[C@H]1CCC2C3CCC4NC(=O)C=C[C@]4(C)C3CC[C@@]21C (stereo partly specified) | 13.3% (inactive)
CC(=O)O[C@@H]1CC2C(C)(C)C(=O)C=C[C@]2(C)C2CC[C@@]3(C)[C@H](c4ccoc4)OC(=O)[C@H]4O[C@]43[C@@]21C (stereo partly specified) | 22.1% (inactive)
O=C(O)CCCCN(CCc1ccccc1OCc1ccc(CCc2ccccc2)cc1)Cc1ccc(C(=O)O)cc1 | 10.8% (inactive)
N#Cc1ccc(NCCNCC(=O)N2CCC[C@H]2C#N)nc1 | -0.604% (inactive)
O[C@@H]1[C@H](O)[C@@H](CCl)O[C@H]1n1cnc2c(NC3CC4CCC3C4)ncnc21 (stereo partly specified) | 20.5% (inactive)
Nc1ncnc2c1c(-c1cccc(OCc3ccccc3)c1)cn2C1CC(CN2CCCC2)C1 (stereo unspecified) | -69.4% (inactive)
O=C(c1ccc(F)cc1)C1CCN(CCCCc2ccccc2)CC1 | 3.6% (inactive) and 8.67% (inactive)
CC(=C(CCOP(=O)(O)O)SC(=O)c1ccccc1)N(C=O)Cc1cnc(C)nc1N | -0.0808% (inactive)
CCOC(=O)[C@H]1O[C@@H]1C(=O)N[C@@H](CC(C)C)C(=O)NCCC(C)C | 12.9% (inactive) and 2.41% (inactive)
CN1CCc2ccccc2Cc2[nH]c3ccccc3c2CC1 | 12.1% (inactive)
OCCN1C[C@@H](O)[C@@H](O)C(O)C1CO (stereo partly specified) | 10.9% (inactive)
CC(=O)NC(Cc1ccccc1)C(=O)O (stereo unspecified) | 20.2% (inactive)
COc1ccc2c(OCc3nnc4ccc(-c5ccccc5)nn34)ccnc2c1 | 4.78% (inactive)
Nc1nc(Cl)nc2c1ncn2C1OC(CO)C(O)C1F (stereo unspecified) | -87.6% (active)
COc1ccc2c(Oc3ccc(NC(=O)c4c(C)n(CC(C)(C)O)n(-c5ccccc5)c4=O)nc3)ccnc2c1 | -67.1% (inactive) and -82.5% (active)
Cc1ccc(C(=O)c2cc(O)c(O)c([N+](=O)[O-])c2)cc1 | -80% (active) and 2.13% (inactive)
CC1=CC2C(CC1=O)C(C)=CCC2C(C)C (stereo unspecified) | 4.22% (inactive)
COc1cnc(-n2cnc(C)n2)c2[nH]cc(C(=O)C(=O)N3CCN(C(=O)c4ccccc4)CC3)c12 | 22.1% (inactive)
C1CCC2(CC1)CCNCC2 | -1.4% (inactive)
C#C[C@]1(O)CCC2C3CCc4cc(O)ccc4C3CC[C@@]21C (stereo partly specified) | -81.3% (active)
Cc1c(C(=O)Nc2ccc(N3CCC(N4CCOCC4)CC3)c(C#N)c2)cnn1-c1ccc(Cl)cc1 | -92.1% (active)
O=c1cc(O)c(Cl)c[nH]1 | 4.32% (inactive)
NCCCCN=C(N)N | 12.5% (inactive)

Compound | activity change, negative = inhibition
CCC1(C)OC(=O)N(C)C1=O (stereo unspecified) | -5.39% (inactive)
Nc1[nH]nc2nnc(-c3c(-c4ccccc4)nn4ccccc34)cc12 | -19.2% (inactive)
CCCCCCCCCCC(CO)CCCCCCCC (stereo unspecified) | 7.89% (inactive)
O=C(O)C1(Cc2cccc(Nc3nccs3)n2)CCC(Oc2cccc(Cl)c2F)CC1 (stereo unspecified) | -34% (inactive)
CN(C)C(=O)COC(=O)Cc1ccc(OC(=O)c2ccc(N=C(N)N)cc2)cc1 | 0.553% (inactive)
COC(=O)[C@H](Cc1ccccc1)NC(=O)[C@@H](N)CC(=O)O (H-Asp-Phe-OMe) | 0.919% (inactive)
COC(=O)C1=C(C)NC(C)=C(C(=O)O[C@H]2CCN(Cc3ccccc3)C2)[C@H]1c1cccc([N+](=O)[O-])c1 | 0.473% (inactive)
NC1=NCN([C@H]2C[C@@H](O)[C@@H](CO)O2)C(=O)N1 | 13.9% (inactive)
CC1OC(OCC2OC(Oc3c(-c4ccc(O)c(O)c4)oc4cc(O)cc(O)c4c3=O)C(O)C(O)C2O)C(O)C(O)C1O (stereo unspecified) | -9.9% (inactive)
C=C1[C@H]2CC[C@@]3(C)[C@H](c4ccoc4)OC(=O)C[C@]13O[C@H]1C[C@H](O)C(C)(C)[C@H](CC(=O)OC)[C@]12C | -4.68% (inactive)
CCc1c(Cl)c(O)c(Cl)c(O)c1C(=O)O[C@H]1[C@H](O)[C@H](OC)[C@H](OCC2=C/C=C/C[C@H](O)/C(C)=C\[C@H](CC)[C@H](O[C@@H]3OC(C)(C)[C@@H](OC(=O)C(C)C)[C@H](O)[C@H]3O)/C(C)=C\C(C)=C\C[C@H]([C@@H](C)O)OC2=O)O[C@@H]1C | 16.6% (inactive)
CCCC(=O)Nc1ncnc2c1ncn2C1OC2COP(=O)(O)OC2C1OC(=O)CCC (stereo unspecified) | 6.24% (inactive)
O=C(O)c1cc2occc2[nH]1 | 12% (inactive)
CN1c2ccccc2C(=O)N2CCc3c([nH]c4ccccc34)C21 (stereo unspecified) | -71.6% (active)
CC(=O)O.CC(=O)O.[Cl][Pt+2][Cl].[NH-]C1CCCCC1.[NH2-] | 1.41% (inactive)
O=C(O)c1ccc(-n2nc(-c3ccccc3O)nc2-c2ccccc2O)cc1 | -30% (inactive)
CCCCNc1ncc(-c2ccc(CN3CCOCC3)cn2)c(NC2CCC(O)CC2)n1 (stereo unspecified) | -67.2% (inactive)
Nc1c2c(nc3ccccc13)CCCC2 | -1.53% (inactive) and -2.1% (inactive)
CNC(=O)c1ccccc1Nc1cc(Nc2ccc(N3CCOCC3)cc2OC)ncc1C(F)(F)F | -46.5% (inactive)
CC(C)=CCC/C(C)=C/COc1ccc2ccc(=O)oc2c1 | 17.8% (inactive)
CC(C)C[C@H](NC(=O)[C@H](CC(N)=O)NC(=O)[C@@H](NC(=O)[C@@H](N)CCC(=O)O)C(C)C)[C@@H](O)C[C@@H](C)C(=O)N[C@@H](C)C(=O)N[C@@H](CCC(=O)O)C(=O)N[C@@H](Cc1ccccc1)C(=O)O (H-EVN[LeuΨ(S-CHOHCH2)Ala]AEF-OH) | 3.01% (inactive)
c1ccc(Oc2cccnc2)cc1 | 5.26% (inactive)
Cc1ccc(S(=O)(=O)Nc2nc3ccccc3nc2Nc2ccc3nsnc3c2)cc1 | 1.14% (inactive)
CC[C@H](CC#N)OC(=O)N[C@@H](C)c1cccc(NC(=O)Nc2ccc(-c3cnco3)c(OC)c2)c1 | -82% (active)
